# Results filed as inconclusive are left out. A number with no mark means an inactive call. Activity calls are given as the source filed them. Calls follow the shape of the full dose curve.
# Molecular target: Thyroid hormone receptor beta (Homo sapiens) (UniProt P10828)
# Test: qHTS assay for small molecule agonists of thyroid hormone receptor beta signaling (AID 588545)
# Conditions: TR-UAS-bla GripTite HEK 293, beta-lactamase ratio, agonist mode, 18 h; series mostly up to 76.7 µM; activation: at the top concentration
# Source text: NIH Chemical Genomics Center [NCGC]
# U.S. Environmental Protection Agency [EPA]
# National Institutes of Environmental Health Sciences [NIEHS]
# National Toxicology Program [NTP]
# Thyroid hormone receptor (TR) belongs to nuclear hormone receptor superfamily. There are two subtypes for TR: TR-alpha and TR-beta. TR-beta plays a major role in regulating plasma cholesterol levels and it mediates the biological activities of thyroid hormone. Screening environmental chemicals on TR-beta signaling will provide important information for the mechanism of compound action.
# NCGC Assay Protocol Summary
# Using a beta-lactamase reporter-gene under control of the TR response element, a cell-based assay [GeneBLAzer TR-UAS-bla-GripTite assay developed by Invitrogen] was used to measure TR-beta signaling in agonist mode. TR-UAS-bla-GripTite HEK 293 cells were used with assay medium containing 2% charcoal/dextran FBS, 0.1 mM NEAA and 1 mM sodium pyruvate. The assay was performed in clear bottom black Greiner 1536-well plates. T3 was used as a positive control in the screen. Library compounds were measured for their ability to stimulate the reporter gene activity. Compounds were screened in a titration series in 1536-well format. The fluorescence intensity (405 nm excitation, 460/530 nm emission) was measured using an EnVision plate reader. Data was normalized relative to T3 control (10 nM, 100%), and DMSO only wells (basal, 0%). Concentration-response titration points for each compound were fitted to the Hill equation yielding concentrations of half-maximal stimulation (EC50) and maximal response (efficacy) values.
# qHTS protocol for TR-beta beta-lactamase assay in agonist mode
# [Step] [Parameter] [Value] [Description]
# 1. Reagent; 6 uL; 2500 cells/well
# 2. Incubation; 37 C for 4 hrs
# - Dose response; start 3.8 uM, 1:3 dilutions, duplicates in first column
# - Two columns of each 10 and 0.4 nM (finals) concentrations.
# 5. Incubation; 37 C for 18 hrs
# 6. Detection reagent; 1 uL of CCF4-dye
# 7. Incubation; RT for 2 hrs
# 8. Detection; Fluorescence; Envision plate reader
# Chain of Thyroid hormone receptor beta (Homo sapiens) (P10828 whole entry, looked up): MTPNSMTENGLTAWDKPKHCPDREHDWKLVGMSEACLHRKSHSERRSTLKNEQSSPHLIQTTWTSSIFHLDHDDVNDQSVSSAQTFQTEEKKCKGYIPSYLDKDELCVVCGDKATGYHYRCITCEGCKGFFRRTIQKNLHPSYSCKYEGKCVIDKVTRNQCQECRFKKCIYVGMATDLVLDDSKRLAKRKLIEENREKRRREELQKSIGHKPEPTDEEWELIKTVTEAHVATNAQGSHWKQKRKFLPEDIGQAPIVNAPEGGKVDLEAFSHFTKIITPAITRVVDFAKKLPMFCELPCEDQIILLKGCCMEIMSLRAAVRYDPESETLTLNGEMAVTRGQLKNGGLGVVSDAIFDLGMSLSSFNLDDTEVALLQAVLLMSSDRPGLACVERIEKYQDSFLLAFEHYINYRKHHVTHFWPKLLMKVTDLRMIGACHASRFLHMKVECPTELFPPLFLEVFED
SMILES,Potency,activation
ClCC(Cl)CCl,inactive,–
BrC(Br)Br,–,7.78%
Oc1cccc(Cl)c1Cl,–,3.53%
Nc1cccc2ccccc12,–,-12.4%
CCOP(=O)(OCC)OCC,inactive,–
ClCc1ccccn1,inactive,–
O=[N+]([O-])/C=C/c1ccccc1,–,-23.6%
CN(C)C(=O)Nc1ccc(Cl)cc1,inactive,–
Cc1cc(-c2cc(C)c(N)c(C)c2)cc(C)c1N,–,-5.44%
C=CCc1cc(OC)c2c(c1)OCO2,–,-6.77%
ClCCOCOCCCl,–,-6.89%
ClCC(Br)CBr (stereo not given),–,-1.47%
S=c1[nH]c2ccccc2[nH]1,–,-17.5%
N#CC(Br)Br,–,-13.4%
O=NN1CCCCC1,–,-19%
COC(=O)Nc1nc2ccccc2[nH]1,–,-4.43%
CCN(CC)N=O,–,-28%
N#CCCC#N,–,-6.29%
ClC=CCl,–,-8.34%
CC(C)C#N,–,4.04%

SMILES,Potency,activation
CC(C)(Cl)Cl,–,-3.45%
C=CC(=O)OC,–,-0.873%
Cl/C=C/CCl,–,-24.7%
C=C(Cl)CSC(=S)N(CC)CC,–,-2.41%
OCC(Cl)CCl (stereo not given),–,1.86%
CC(=O)NNc1ccccc1,–,3.67%
C=C(C)CCl,–,-20%
CCC#N,–,-24.4%
O=[N+]([O-])c1cccc(O)c1,–,13.3%
C(CCOCC1CO1)COCC1CO1 (stereo not given),–,-11%
CC(=O)CCC(C)=O,–,-2.81%
COc1c(C(C)(C)C)cc([N+](=O)[O-])c(C)c1[N+](=O)[O-],–,-11.5%
ClC(Br)Br,–,-5.45%
COP(=S)(OC)SCn1nnc2ccccc2c1=O,inactive,–
Cc1ccc2c(c1N)C(=O)c1ccccc1C2=O,inactive,–
BrCCc1ccccc1,–,-18.1%
O=S(=O)(Cl)c1ccccc1,inactive,–
Nc1cc(Cl)cc(C(=O)O)c1Cl,–,-1.3%
CCN(CC)CCO,–,-3.92%
Oc1ccc(Cl)c(Cl)c1Cl,–,-10.3%

# Reference: PubChem BioAssay (NCATS)
